Screening results from PubChem BioAssay.
ERp5 inh: ERp5 (human) disulfide isomerase inhibition. Q15084. ERp5 insulin aggregation, absorbance 650 nm, 90 min. inhibition, % at 9.99 µM. hit rate 0.05% among 350,000;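 active = mean replicate inhibition above about 25%, with every replicate also reaching it, limit read from the data, passing the limit was not always enough; inconclusive = only one of those two criteria met; inactive = neither criterion met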
PDI inh: blocks human protein disulfide isomerase activity; hit rate 0.052% among 350,000; PDI insulin aggregation turbidity, A650, 90 min; inhibition, % at 10 µM;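 active = mean inhibition across replicates of 30% or more, whatever share of single replicates reach that level; inconclusive = mean inhibition below 30% while every single replicate reaches 30%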
ERAP1 inh: ERAP1 (human) enzyme inhibition; AID 652197; inhibition, % at 10.7 µM; hit rate 0.15% among 340,000; recombinant ERAP1, Leu-AMC fluorescence, 60 min;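 active = mean replicate inhibition of at least 30%, or all replicates individually reaching that 30% level; inactive = mean below 30% and not every replicate reaching it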;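 also: 0% = neutral control wells and 100% = L-leucinethiol positive control wells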
Target sequence (Q9NZ08 whole entry, looked up): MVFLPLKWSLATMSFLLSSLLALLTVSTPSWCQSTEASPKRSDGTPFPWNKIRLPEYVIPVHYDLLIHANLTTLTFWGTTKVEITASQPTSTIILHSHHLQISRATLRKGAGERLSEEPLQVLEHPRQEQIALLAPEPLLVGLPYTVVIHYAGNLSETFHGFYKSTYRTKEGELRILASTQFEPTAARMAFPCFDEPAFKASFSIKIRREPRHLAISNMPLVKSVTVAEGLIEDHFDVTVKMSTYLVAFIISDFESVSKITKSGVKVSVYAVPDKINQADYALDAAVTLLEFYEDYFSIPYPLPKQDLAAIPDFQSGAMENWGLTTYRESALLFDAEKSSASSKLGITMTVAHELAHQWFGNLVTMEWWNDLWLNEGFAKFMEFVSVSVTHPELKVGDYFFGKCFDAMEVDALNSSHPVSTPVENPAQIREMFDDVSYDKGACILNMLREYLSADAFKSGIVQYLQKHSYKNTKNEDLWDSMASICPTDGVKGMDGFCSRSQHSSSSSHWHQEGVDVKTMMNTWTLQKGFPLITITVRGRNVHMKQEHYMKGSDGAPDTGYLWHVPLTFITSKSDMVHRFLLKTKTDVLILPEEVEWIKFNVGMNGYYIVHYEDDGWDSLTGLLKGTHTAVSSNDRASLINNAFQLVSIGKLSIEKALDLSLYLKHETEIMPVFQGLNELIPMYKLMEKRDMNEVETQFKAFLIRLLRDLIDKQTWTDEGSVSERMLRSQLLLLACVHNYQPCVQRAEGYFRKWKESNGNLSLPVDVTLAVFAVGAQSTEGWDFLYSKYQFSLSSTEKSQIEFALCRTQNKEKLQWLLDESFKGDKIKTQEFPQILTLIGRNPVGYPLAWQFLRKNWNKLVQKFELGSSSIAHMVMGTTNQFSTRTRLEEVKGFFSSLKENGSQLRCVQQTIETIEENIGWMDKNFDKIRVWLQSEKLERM
MLL AF4-AF9 inh: blocks AF4 peptide binding to human AF9; P42568; AlphaScreen, biotin-AF4 peptide binding to FLAG-AF9; inhibition, % at 10 µM; hit rate 0.47% among 350,000;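 active = every replicate reaching a set inhibition limit, whatever the replicate mean, cut at about 25% in these data; inconclusive = mean inhibition reaches that limit but some replicates miss it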;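 also: 0% = plate neutral control median and 100% = total signal loss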
DENV2 CPE: DENV2-induced cell death inhibition | DENV2-infected cells, cytopathic effect rescue, plate reader | CPE inhibition, % at 9.99 µM | hit rate 1.7% among 350,000; in the data active = CPE inhibition above about 20%, passing the limit was not always enough; inconclusive = no clear call, values can overlap the other calls; tested in BHK-21 cells;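 also: 0% = median of neutral control wells and 100% = median of positive control wells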
The depositor's hits bear a star; ? = inconclusive; nt = no result given; ! = not confirmed by another sample. The list is not random: actives were taken first. Their share in the collection is about 1.8%.

SMILES | ERp5 inh | PDI inh | ERAP1 inh | MLL AF4-AF9 inh | DENV2 CPE
OC(CSc1nnnn1-c1ccccc1)Cn1c2ccccc2c2ccccc21 (configuration not stated) | 5 | nt | -4 | -2 | 21*
C[C@H]1CN([C@@H](C)CO)C(=O)c2cccc(NS(=O)(=O)c3ccc(Cl)cc3)c2O[C@H]1CN(C)C(=O)Nc1ccccc1 | -4 | nt | -8 | -8 | 40*
C=CCOC(=O)C1=C[C@H](c2ccc(C(F)(F)F)cc2)[C@@H](CCCO)[C@H](OCC)O1 | -1 | 3 | 2 | -2 | -3
COc1ccc(C#Cc2cnc3c(c2)C(=O)N([C@H](C)CO)C[C@H](C)[C@H](CN(C)CC2CCCC2)O3)cc1 | 0 | nt | 5 | 4 | 40*
CN(C)CC(=O)Nc1ccc2c(c1)[C@H]1C[C@@H](CC(=O)NCc3ccccc3)O[C@H](CO)[C@H]1O2 | 0 | nt | -1 | -1 | 21*
C[C@@H]1CN([C@H](C)CO)C(=O)c2cc(N(C)C)ccc2O[C@H]1CN(C)Cc1ccc(Cl)c(Cl)c1 | -3 | nt | -5 | 28* | 5
C[C@@H]1COC(=O)[C@@H](CC(=O)OC(C)(C)C)C/C=C\C[C@@H](CC(=O)NCCO)C(=O)N1 | -6 | 2 | 0 | -2 | 24*
CC(=O)Nc1cccc(NC(=O)CSc2ncc(C(=O)Nc3ccc(F)cc3)c(=O)n2C)c1 | 5 | 2 | 0 | 1 | -4
COc1ccc2c3c(n(C)c2c1)[C@@H](CO)N(S(=O)(=O)c1ccc(C)cc1)CC31CN(S(=O)(=O)c2ccc(C)cc2)C1 | nt | nt | nt | -1 | 63*
C/C(=N\N1CCN(C2c3ccccc3-c3ccccc32)CC1)c1cccnc1 | nt | -1 | nt | nt | nt
O=C(Nc1cccc(Cl)c1)N[C@H]1CC[C@@H](CCNC(=O)C2CCOCC2)O[C@@H]1CO | -4 | nt | -2 | 1 | ?
C[C@H]1CN([C@@H](C)CO)C(=O)c2cc(NS(=O)(=O)c3ccc(F)cc3)ccc2O[C@H]1CN(C)C(=O)Nc1ccccc1 | -5 | nt | -4 | -1 | 27*
OC(COC(c1ccc(F)cc1)c1ccc(F)cc1)CN1CCCC1 (configuration not stated) | 3 | 6 | 1 | 2 | 41*
CC(O)(c1cccc(F)c1)c1nc(/C=C/c2ccccc2)cs1 (configuration not stated) | -1 | -4 | 1 | 5 | 22*
CN(CC(=O)Nc1cccc(F)c1)C(=O)Cn1c(=O)cnc2ccccc21 | 7 | 9 | -10 | 29* | -8
Cc1cccc(S(=O)(=O)N(C)C[C@H]2OCc3cn(nn3)CCCC(=O)N([C@@H](C)CO)C[C@@H]2C)c1 | 3 | -9 | -3 | -3 | 47*!
O=C(NCC[C@@H]1CC[C@H](NC(=O)C2CCC2)[C@@H](CO)O1)c1cc(Cl)cc(Cl)c1 | -15 | nt | -3 | -3 | 2
COc1ccc(C2Oc3ccccc3N2C(C)=O)cc1 (configuration not stated) | nt | -9 | nt | nt | nt
COc1ccc(S(=O)(=O)N[C@H]2C=C[C@H](CC(=O)NCCc3ccccc3)O[C@H]2CO)cc1 | 0 | nt | -1 | -7 | -1
C[C@@H]1CCCCO[C@H](CN(C)Cc2ccc3c(c2)OCO3)[C@H](C)CN([C@H](C)CO)C(=O)c2cc(N(C)C)ccc2O1 | 0 | nt | 1 | 6 | 3
COc1ccc(Cl)cc1C(=O)Nc1ccc(CN2CCCCC2)cc1 | -11 | 1 | 0 | 2 | 10
C[C@]12CC[C@@H]3c4ccc(O)cc4C(=O)C[C@H]3[C@@H]1CC[C@@H]2O | 4 | 39* | 2 | 5 | ?
N[C@@H]1CC[C@@H](CCn2cc(C3CCCCC3)nn2)O[C@H]1CO | -2 | nt | -3 | 1 | ?
CCC(=O)N1[C@@H]2c3cccc(=O)n3C[C@@H]2[C@@H](CO)[C@@H]1C(=O)NC1CCCCC1 | -7 | nt | -1 | -2 | 6
Cc1ccc(S(=O)(=O)N[C@@H]2CC[C@@H](CCNS(=O)(=O)Cc3ccccc3)O[C@@H]2CO)cc1 | -5 | nt | 0 | -2 | -15
SMILES | ERp5 inh | PDI inh | ERAP1 inh | MLL AF4-AF9 inh | DENV2 CPE
C[C@H](CO)N1C[C@H](C)[C@@H](CN(C)C(=O)C2CCC2)Oc2cc(-c3cccnc3)ccc2S1(=O)=O | 1 | nt | 5 | -2 | 7
COC(=O)C1=C(C)N(CC(C)C)C(=S)NC1c1cccc(F)c1 (configuration not stated) | 2 | nt | 0 | nt | 56*
CCCC#Cc1ccc(CC[C@H]2O[C@H]3CC[C@@H](CO)O[C@H]3C[C@@H]2n2cc(C(C)(C)O)nn2)cc1 | 5 | nt | 4 | -4 | -10
O=C(Cn1c2[n+](c3ccccc31)CC(O)CS2)c1ccccc1 (configuration not stated) | 5 | -2 | 2 | -2 | 58*
CCCNC(=O)C[C@H]1CC[C@@H]2[C@@H](COc3ccc(NC(=O)c4ccccc4)cc3C(=O)N2C)O1 | 64* | nt | 1 | -2 | -5
COc1ccc(S(=O)(=O)N(C)C[C@H]2OCCCC[C@@H](C)Oc3ccc(NS(=O)(=O)c4cccs4)cc3C(=O)N([C@@H](C)CO)C[C@@H]2C)cc1 | -2 | nt | 2 | 4 | -12
C[C@H]1CN([C@@H](C)CO)C(=O)c2cccc(NC(=O)C3CCOCC3)c2O[C@@H]1CN(C)Cc1ccc2c(c1)OCO2 | -1 | nt | 3 | 2 | -8
O=C(C[C@H]1CC[C@H]2[C@@H](COC[C@@H](O)CN2C(=O)c2ccc3c(c2)OCO3)O1)NCCN1CCCC1 | 5 | nt | 3 | -2 | 27*
CN1C(=O)c2cc(NS(=O)(=O)c3ccc(F)cc3)ccc2OC[C@H]2O[C@@H](CC(=O)Nc3cccc4ccccc34)CC[C@@H]21 | 5 | nt | 0 | 0 | -3
COc1ccc(S(=O)(=O)N(C)C[C@H]2OCCCC[C@@H](C)Oc3ccc(NC(=O)Nc4ccc(C(F)(F)F)cc4)cc3C(=O)N([C@H](C)CO)C[C@@H]2C)cc1 | -4 | nt | -5 | -13 | -11
C[C@H]1CN([C@@H](C)CO)C(=O)c2cccc(NC(=O)Nc3ccc(F)cc3)c2O[C@@H]1CN(C)C(=O)Nc1ccc(C(F)(F)F)cc1 | -4 | nt | 3 | -8 | 57*
CO[C@@H]1CN(C)C(=O)c2cc(NC(C)=O)ccc2OC[C@@H](C)N(C(=O)C2CCC2)C[C@@H]1C | -2 | nt | -1 | 4 | -5
Cc1csc(/C(=N/OC(=O)c2ccco2)C(N)=O)n1 | -2 | 1 | 0 | -1 | 35*
Cc1ccccc1S(=O)(=O)NC(=O)C1(C)CCN1C(=O)CCc1ccccc1 (configuration not stated) | 1 | 4 | 1 | -1 | -18
Nc1ccc2oc(-c3ccccc3Cl)cc(=O)c2c1O | 0 | 2 | nt | 13 | 105*
O=C(Nc1ccc(F)cc1)N[C@H]1CC[C@@H](CCn2cc(-c3ccccc3F)nn2)O[C@H]1CO | -3 | nt | -1 | -1 | 2
N#C[C@@H]1[C@@H](c2ccc(C#Cc3ccc(F)cc3)cc2)[C@H](CO)N1C(=O)C1CCCC1 | 1 | nt | 1 | 1 | 23*
CC(C)=CC[N+]1(C)CCCCC1 | -5 | -2 | -1 | -2 | -2
COCC(=O)N1C[C@H]2CON(C)[C@H]2C[C@H]1c1cccc(-c2ccccc2)c1 | -9 | 8 | 2 | 0 | 34*
NC(=NCCc1c[nH]c2ccccc12)NS(=O)(=O)c1cc(F)ccc1F | 6 | -8 | 43* | 7 | -5
O=C(C1CC1)N1CC2(C1)[C@H](c1ccccc1)[C@@H](CO)N2Cc1cncnc1 | -5 | nt | 4 | 0 | 11
